Measured values published in PubChem BioAssay (NCI).
Several values for one entry are separate records, joined by “and”; a condition that tells them apart may be missing. Identical values can stand only once. The panel holds about 79,000 compounds, 15% with a hit somewhere; the sample as a whole holds those more often. Values without a mark were called inactive. Activity calls are given as the source filed them. Rule as the data show it: active = growth inhibition above about 70%; inactive = the rest.

What was measured:
[1] = NCI Yeast Anticancer Drug Screen. Data for the rad50 strain (AID 155);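 also: 0% = growth of vehicle-only cultures of the same strain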; conditions: S. cerevisiae rad50 strain growth inhibition, hits give high values; at 50.0 µM unless noted
In short: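 A DNA repair-deficient yeast mutant serves as the test organism; compound-induced growth inhibition is calculated against vehicle-treated cells.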

[2] = NCI Yeast Anticancer Drug Screen. Data for the mec2-1 strain (AID 157); conditions: S. cerevisiae mec2-1 strain, hits give high values; at 50.0 µM unless noted
In short: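 Test agents were screened against the mec2-1 yeast strain, with defined DNA repair or cell cycle alteration. Growth was scored as inhibition against vehicle-only controls.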

[3] = NCI Yeast Anticancer Drug Screen. Data for the sgs1 mgt1 strain (AID 161);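 also: 0% = growth of cultures given vehicle only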; conditions: S. cerevisiae sgs1 mgt1 strain, hits give high values; at 50.0 µM unless noted
In short: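 Mutant yeast exposed to compound; growth scored against vehicle-only wells.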

[4] = NCI Yeast Anticancer Drug Screen. Data for the cln2 rad14 strain (AID 165);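 also: 0% = growth equal to vehicle treated cultures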; conditions: S. cerevisiae cln2 rad14 strain, hits give high values; at 50.0 µM unless noted
In short: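 Growth of compound-exposed yeast (cln2 rad14 genotype) measured and expressed as inhibition relative to vehicle.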

[5] = NCI Yeast Anticancer Drug Screen. Data for the bub3 strain (AID 167); conditions: S. cerevisiae bub3 mutant strain, hits give high values; at 50.0 µM unless noted
In short: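 Inhibition values come from growth of compound-treated mutant yeast normalised to vehicle-treated controls.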

[6] = NCI Yeast Anticancer Drug Screen. Data for the mlh1 rad18 strain (AID 175); conditions: S. cerevisiae mlh1 rad18 strain growth inhibition, hits give high values; at 50.0 µM unless noted
In short: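 In this whole-cell yeast screen, a strain with altered DNA damage repair is challenged with compound, and its growth is measured against matched vehicle-treated controls.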

CCOC(=O)CSCC(C)C(=O)OC (configuration not stated)
growth inhibition [1]: -0.3% | growth inhibition [2]: -0.5% | growth inhibition [3]: -2.7% | growth inhibition [4]: 7.2% | growth inhibition [5]: 2.5% | growth inhibition [6]: 2.25%

O=C1c2ccccc2C(=O)N1C/C=C/CO
growth inhibition [1]: 11.5% | growth inhibition [2]: 8.75% | growth inhibition [3]: -1.45% | growth inhibition [4]: 7.6% | growth inhibition [5]: 0.95% | growth inhibition [6]: 1.15%

NCCSS(=O)(=O)O
growth inhibition [1]: 3.25% | growth inhibition [2]: 4.45% | growth inhibition [3]: -17.7% | growth inhibition [4]: -41.5% | growth inhibition [5]: 0.45% | growth inhibition [6]: -24.9%

COC(=O)C(C)(N=Cc1ccccc1)c1ccccc1 (configuration not stated)
growth inhibition [1]: -34.2% | growth inhibition [2]: -30.9% | growth inhibition [3]: 6.7% | growth inhibition [4]: 17.4% | growth inhibition [5]: -9.75% | growth inhibition [6]: 0.6%

CCCc1cc2c(cc1CC#N)OCO2
growth inhibition [1]: -5.65% | growth inhibition [2]: 19.4% | growth inhibition [3]: -9.85% | growth inhibition [4]: 2.4% | growth inhibition [5]: -3.25% | growth inhibition [6]: 17.6%

ClCc1ccccc1C(c1ccccc1)c1ccccc1
growth inhibition [1]: -0.8% | growth inhibition [2]: 20.4% | growth inhibition [3]: 7.1% | growth inhibition [4]: -32.1% | growth inhibition [5]: 24.9% | growth inhibition [6]: 21.9%

COC(C(=O)NN)c1ccccc1 (configuration not stated)
growth inhibition [1]: -25.1% | growth inhibition [2]: -60.5% | growth inhibition [3]: -59.8% | growth inhibition [4]: -43.5% | growth inhibition [5]: -35.5% | growth inhibition [6]: -35.8%

Cn1ccn(C2CCCCC2)c1=O
growth inhibition [1]: 3.35% | growth inhibition [2]: 5.1% | growth inhibition [3]: -0.25% | growth inhibition [4]: -12.3% | growth inhibition [5]: 35% | growth inhibition [6]: 7.95%

O=[N+]([O-])c1ccc(/C=N/Nc2nnc3c4ccccc4c4ncccc4c3n2)o1
growth inhibition [1]: -20.8% | growth inhibition [2]: -14.6% | growth inhibition [3]: -23.6% | growth inhibition [4]: -29.8% | growth inhibition [5]: -33.8% | growth inhibition [6]: 16.9%

Cc1ccc(S(=O)(=O)NN=C2C3C=CC2CC3)cc1
growth inhibition [1]: 11.8% | growth inhibition [2]: -2.3% | growth inhibition [3]: 2.55% | growth inhibition [4]: 6.25% | growth inhibition [5]: 2.7% | growth inhibition [6]: 4.75%

Cc1c(Cl)cccc1NC(=O)C(=O)c1c(O)c2ccc(O)cc2oc1=O
growth inhibition [1]: 4.8% | growth inhibition [2]: 1.25% | growth inhibition [3]: -19.1% | growth inhibition [4]: 3.45% | growth inhibition [5]: -15.6% | growth inhibition [6]: 5.35%

Cc1ccc(NC(=O)CCS)cc1
growth inhibition [1]: -1.75% | growth inhibition [2]: -25.9% | growth inhibition [3]: 9.5% | growth inhibition [4]: 2.1% | growth inhibition [5]: -13.2% | growth inhibition [6]: 15.9%

O=c1c2cc3c(=O)n4c(cc(-c5ccccc5)c5cc(Cl)ccc54)nc3cc2nc2cc(-c3ccccc3)c3cc(Cl)ccc3n12
growth inhibition [1]: 14.2% | growth inhibition [2]: 5.55% | growth inhibition [3]: 18.9% | growth inhibition [4]: 14.2% | growth inhibition [5]: -1.05% | growth inhibition [6]: -9.7%

O=[N+]([O-])c1cnccc1/C=C\c1ccccc1
growth inhibition [1]: 4.5% | growth inhibition [2]: 3.15% | growth inhibition [3]: -2.1% | growth inhibition [4]: -35.9% | growth inhibition [5]: -5.7% | growth inhibition [6]: 12%

NC(=S)Nc1nnc(-c2ccc(-c3nnc(NC(N)=S)o3)cc2)o1
growth inhibition [1]: 18.4% | growth inhibition [2]: 6.65% | growth inhibition [3]: -21.2% | growth inhibition [4]: 5.35% | growth inhibition [5]: 2.05% | growth inhibition [6]: -8.05%

Nc1nc2ncn(CCO)c2c(=O)[nH]1
growth inhibition [1]: 9.4% | growth inhibition [2]: 1.95% | growth inhibition [3]: 2.8% | growth inhibition [4]: -0.65% | growth inhibition [5]: 3.35% | growth inhibition [6]: 16.4%

CC(=O)OC1COC(N2C(=O)C(=O)c3c(C)cc(Cl)nc32)C(OC(C)=O)C1OC(C)=O (configuration not stated)
growth inhibition [1]: -22.6% | growth inhibition [2]: -15.7% | growth inhibition [3]: -22.4% | growth inhibition [4]: -24.1% | growth inhibition [5]: -24.1% | growth inhibition [6]: -8.3%

Cl
growth inhibition [1]: -13.4% and -6.25% | growth inhibition [2]: -29.2% and 17.5% | growth inhibition [3]: -10.4% and 1.8% | growth inhibition [4]: -0.9% and 2.2% | growth inhibition [5]: -5.15% and -38% | growth inhibition [6]: -16% and -32.6%

Cc1cc(C2=NCC(C)(C)S2)ccc1O
growth inhibition [1]: 15.2% | growth inhibition [2]: 7.8% | growth inhibition [3]: 8.9% | growth inhibition [4]: 10.2% | growth inhibition [5]: 25% | growth inhibition [6]: 29.5%

Nc1ccc(S(=O)(=O)CCCl)cc1
growth inhibition [1]: 8.7% | growth inhibition [2]: 0.95% | growth inhibition [3]: 18.5% | growth inhibition [4]: 22.2% | growth inhibition [5]: 13.7% | growth inhibition [6]: 11.6%

CCN(CC)C/C(C)=C(/c1ccccc1)c1ccccc1S(N)(=O)=O
growth inhibition [1]: 5.8% | growth inhibition [2]: 4.15% | growth inhibition [3]: -1.5% | growth inhibition [4]: -30.6% | growth inhibition [5]: 1.15% | growth inhibition [6]: 9.65%

Oc1cc2c(cc1-c1cc3c(cc1O)OCO3)OCO2
growth inhibition [1]: -21.1% | growth inhibition [2]: -15.3% | growth inhibition [3]: -5.15% | growth inhibition [4]: -41% | growth inhibition [5]: -3.2% | growth inhibition [6]: 0.55%

CN1C(=O)N(C2CCCCC2)C(=O)C(C)(CN2CCCCC2)C1=O (configuration not stated)
growth inhibition [1]: 12.7% | growth inhibition [2]: 14.1% | growth inhibition [3]: 12.2% | growth inhibition [4]: 17.6% | growth inhibition [5]: -5.25% | growth inhibition [6]: 12.2%

Nc1ccc2ncc(Nc3ccc(F)cc3)nc2c1
growth inhibition [1]: 37.7% | growth inhibition [2]: -22.6% | growth inhibition [3]: 25.1% | growth inhibition [4]: 23.4% | growth inhibition [5]: 17.8% | growth inhibition [6]: 15.6%

OC(c1ccc(OCc2ccccc2)cc1)c1ccccn1 (configuration not stated)
growth inhibition [1]: -1.15% | growth inhibition [2]: -0.65% | growth inhibition [3]: -4.45% | growth inhibition [4]: -16.4% | growth inhibition [5]: -5.7% | growth inhibition [6]: -0.3%

COc1ccc(CCNC(=O)CCN2C(=O)CCC2=O)cc1OC
growth inhibition [1]: 8.7% | growth inhibition [2]: -12.8% | growth inhibition [3]: 1.55% | growth inhibition [4]: -3.25% | growth inhibition [5]: -14.8% | growth inhibition [6]: -2.9%

CCC(O)(c1ccccc1)C(O)(CC)c1ccccc1 (configuration not stated)
growth inhibition [1]: 15.8% | growth inhibition [2]: 8.9% | growth inhibition [3]: -2.05% | growth inhibition [4]: 22.8% | growth inhibition [5]: -13% | growth inhibition [6]: 23.3%

O=C(O)/C=C\C(=O)NNC(=O)/C=C\C(=O)O
growth inhibition [1]: 5.55% | growth inhibition [2]: -2.8% | growth inhibition [3]: -5.05% | growth inhibition [4]: -18.9% | growth inhibition [5]: 5.45% | growth inhibition [6]: -24.4%

COC1=C2CC(C)CC(OC)C(O)C(C)/C=C(\C)C(OC(N)=O)C(OC)/C=C\C=C(/C)C(=O)NC(=C(/C=N/N(C)C)C1=O)C2=O (configuration not stated)
growth inhibition [1]: -11.3% | growth inhibition [2]: -63.5% | growth inhibition [3]: -35% | growth inhibition [4]: 3.5% | growth inhibition [5]: -16.9% | growth inhibition [6]: -25.8%

CCOC(CN)(OCC)c1ccncc1
growth inhibition [1]: 10.9% | growth inhibition [2]: 14.2% | growth inhibition [3]: 8.65% | growth inhibition [4]: -27.1% | growth inhibition [5]: 11.2% | growth inhibition [6]: -0.05%

COC1(OC)CC2C(=O)N(Cc3ccccc3)C1CC2S(=O)(=O)c1ccccc1 (configuration not stated)
growth inhibition [1]: 6.7% | growth inhibition [2]: -2.1% | growth inhibition [3]: -16.1% | growth inhibition [4]: 22.8% | growth inhibition [5]: -2.3% | growth inhibition [6]: 11.4%

CCCC(c1ccc(N(C)C)cc1)c1ccc(N(C)C)cc1
growth inhibition [1]: -5% | growth inhibition [2]: -22% | growth inhibition [3]: -2.75% | growth inhibition [4]: 16.6% | growth inhibition [5]: 29.3% | growth inhibition [6]: -30%

Cc1ccc(S(=O)(=O)/N=S(/Cc2ccccc2)c2c(C)cccc2C)cc1 (configuration not stated)
growth inhibition [1]: 20.9% | growth inhibition [2]: 2.65% | growth inhibition [3]: 20.6% | growth inhibition [4]: 17.6% | growth inhibition [5]: -0.75% | growth inhibition [6]: 3.3%

C/C(=N/NC(N)=O)C1CCc2ccccc2C1 (configuration not stated)
growth inhibition [1]: 43% | growth inhibition [2]: -6.9% | growth inhibition [3]: 3.2% | growth inhibition [4]: 1.95% | growth inhibition [5]: 7.8% | growth inhibition [6]: 22.9%

COc1ccc(C=Nc2ccccc2C(=O)O)cc1
growth inhibition [1]: 0.2% | growth inhibition [2]: 7.1% | growth inhibition [3]: 0.65% | growth inhibition [4]: -41.9% | growth inhibition [5]: 24.3% | growth inhibition [6]: 5.9%

CCOc1cc2c(cc1C(C)c1ccc(OC)c(C)c1)OCO2 (configuration not stated)
growth inhibition [1]: 11.1% | growth inhibition [2]: 5.6% | growth inhibition [3]: -2.3% | growth inhibition [4]: 74% (active) | growth inhibition [5]: 26.2% | growth inhibition [6]: 5.7%

CC(C)=CCNc1ncnc2c1ncn2CCC(=O)O
growth inhibition [1]: -23.9% | growth inhibition [2]: -4.6% | growth inhibition [3]: -57% | growth inhibition [4]: -4.45% | growth inhibition [5]: -9.85% | growth inhibition [6]: -28.9%

NC(=O)CC[n+]1ccccc1
growth inhibition [1]: 11.1% | growth inhibition [2]: -29.3% | growth inhibition [3]: 6.5% | growth inhibition [4]: 11.7% | growth inhibition [5]: -19.4% | growth inhibition [6]: 7.2%

O=C(OCc1ccccc1CN1CCCCC1)c1cccc(Cl)c1
growth inhibition [1]: -2.85% | growth inhibition [2]: -7.7% | growth inhibition [3]: -6.3% | growth inhibition [4]: -10.3% | growth inhibition [5]: 7.35% | growth inhibition [6]: 2.3%

CC(C)(C)c1cc2c(O)c3cccc4c(=O)c5cccc6c5-c(c34)c2c(c1)c6=O
growth inhibition [1]: 33.9% | growth inhibition [2]: 15.1% | growth inhibition [3]: -26.8% | growth inhibition [4]: 7.2% | growth inhibition [5]: 4.8% | growth inhibition [6]: -11.2%

CC1=C(C(=O)Nc2cc(=O)n(C)c(=O)n2C)C(c2ccco2)C(C(=O)Nc2cc(=O)n(C)c(=O)n2C)=C(C)N1
growth inhibition [1]: -0.5% | growth inhibition [2]: 17.9% | growth inhibition [3]: -10.9% | growth inhibition [4]: 13.3% | growth inhibition [5]: -4.6% | growth inhibition [6]: -0.4%

CC(Sc1nc(N)nc2nc[nH]c12)C(=O)O (configuration not stated)
growth inhibition [1]: -15.2% | growth inhibition [2]: -3.55% | growth inhibition [3]: -11.3% | growth inhibition [4]: -23.6% | growth inhibition [5]: 4.15% | growth inhibition [6]: 11%
